Measurements published in the supplement of paper PMC11732987, “Enantioselective OTUD7B fragment discovery through chemoproteomics screening and high-throughput optimisation” (Communications Chemistry, 2025).

compound: ClCC(=O)N1CCCC1=O; test: log2 ratio of Biotin-Ahx-Ub-VS probe labelling (fragment/DMSO); higher = less target engagement (more negative = stronger competition), active = hit call of the paper (q ≤ 0.05, log2 ratio ≤ -1); conditions: compound concentration: 200 uM; treatment time: 3 h
Description: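 Competitive ABPP in HEK293T cell lysate. Lysates were treated with each chloroacetamide fragment at 200 µM for 3 h, then with Biotin-Ahx-Ub-VS (0.5 µM, 1 h), NeutrAvidin-enriched and analysed by diaPASEF LC-MS/MS. Protein LFQ was median-normalised; average log2 ratio is fragment/DMSO from an unpaired t-test (n=3 treated, n=44 DMSO). Hits: q ≤ 0.05, log2 ratio ≤ -1, unique peptides ≥ 2.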

Chain of UniProt Q9UPT9 (Q9UPT9 whole entry): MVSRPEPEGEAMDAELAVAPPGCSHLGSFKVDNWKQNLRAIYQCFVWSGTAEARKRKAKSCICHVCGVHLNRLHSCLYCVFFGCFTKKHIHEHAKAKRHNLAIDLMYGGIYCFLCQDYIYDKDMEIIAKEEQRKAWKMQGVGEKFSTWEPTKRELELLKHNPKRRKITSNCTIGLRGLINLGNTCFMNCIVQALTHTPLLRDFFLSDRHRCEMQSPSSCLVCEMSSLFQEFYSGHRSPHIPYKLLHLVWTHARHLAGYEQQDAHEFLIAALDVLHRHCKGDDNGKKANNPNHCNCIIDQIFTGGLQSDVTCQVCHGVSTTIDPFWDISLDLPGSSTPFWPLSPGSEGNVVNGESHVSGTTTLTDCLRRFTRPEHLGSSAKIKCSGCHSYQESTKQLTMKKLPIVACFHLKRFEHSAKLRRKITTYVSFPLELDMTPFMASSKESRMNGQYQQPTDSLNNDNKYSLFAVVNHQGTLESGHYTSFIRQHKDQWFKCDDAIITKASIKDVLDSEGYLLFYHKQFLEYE
Chain of UniProt Q9NUU6 (Q9NUU6 whole entry): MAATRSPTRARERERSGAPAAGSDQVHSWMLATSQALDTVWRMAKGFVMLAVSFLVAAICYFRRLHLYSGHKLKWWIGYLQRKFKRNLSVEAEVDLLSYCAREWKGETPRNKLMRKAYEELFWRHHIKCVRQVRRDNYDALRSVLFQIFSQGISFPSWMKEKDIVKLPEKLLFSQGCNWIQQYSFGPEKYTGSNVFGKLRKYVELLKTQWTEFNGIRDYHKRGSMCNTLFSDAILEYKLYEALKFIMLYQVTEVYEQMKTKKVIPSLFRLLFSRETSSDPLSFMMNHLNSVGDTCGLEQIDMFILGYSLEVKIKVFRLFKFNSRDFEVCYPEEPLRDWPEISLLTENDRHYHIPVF
Chain of UniProt Q53GS9 (Q53GS9 whole entry): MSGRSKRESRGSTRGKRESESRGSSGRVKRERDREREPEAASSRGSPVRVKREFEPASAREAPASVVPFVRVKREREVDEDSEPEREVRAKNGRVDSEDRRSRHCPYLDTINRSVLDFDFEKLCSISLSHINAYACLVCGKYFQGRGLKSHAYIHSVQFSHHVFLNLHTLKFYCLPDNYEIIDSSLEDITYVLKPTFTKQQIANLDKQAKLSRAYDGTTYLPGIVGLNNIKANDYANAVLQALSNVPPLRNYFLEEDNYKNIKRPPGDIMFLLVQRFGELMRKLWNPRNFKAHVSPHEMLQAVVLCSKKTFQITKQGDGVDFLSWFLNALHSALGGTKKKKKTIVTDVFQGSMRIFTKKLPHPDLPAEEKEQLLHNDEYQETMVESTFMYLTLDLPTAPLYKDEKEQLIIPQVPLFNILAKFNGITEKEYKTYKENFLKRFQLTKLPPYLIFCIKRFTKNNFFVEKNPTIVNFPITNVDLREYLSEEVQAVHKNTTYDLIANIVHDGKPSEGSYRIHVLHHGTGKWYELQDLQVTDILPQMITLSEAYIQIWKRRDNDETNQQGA
Chain of UniProt Q9UHP3 (Q9UHP3 whole entry): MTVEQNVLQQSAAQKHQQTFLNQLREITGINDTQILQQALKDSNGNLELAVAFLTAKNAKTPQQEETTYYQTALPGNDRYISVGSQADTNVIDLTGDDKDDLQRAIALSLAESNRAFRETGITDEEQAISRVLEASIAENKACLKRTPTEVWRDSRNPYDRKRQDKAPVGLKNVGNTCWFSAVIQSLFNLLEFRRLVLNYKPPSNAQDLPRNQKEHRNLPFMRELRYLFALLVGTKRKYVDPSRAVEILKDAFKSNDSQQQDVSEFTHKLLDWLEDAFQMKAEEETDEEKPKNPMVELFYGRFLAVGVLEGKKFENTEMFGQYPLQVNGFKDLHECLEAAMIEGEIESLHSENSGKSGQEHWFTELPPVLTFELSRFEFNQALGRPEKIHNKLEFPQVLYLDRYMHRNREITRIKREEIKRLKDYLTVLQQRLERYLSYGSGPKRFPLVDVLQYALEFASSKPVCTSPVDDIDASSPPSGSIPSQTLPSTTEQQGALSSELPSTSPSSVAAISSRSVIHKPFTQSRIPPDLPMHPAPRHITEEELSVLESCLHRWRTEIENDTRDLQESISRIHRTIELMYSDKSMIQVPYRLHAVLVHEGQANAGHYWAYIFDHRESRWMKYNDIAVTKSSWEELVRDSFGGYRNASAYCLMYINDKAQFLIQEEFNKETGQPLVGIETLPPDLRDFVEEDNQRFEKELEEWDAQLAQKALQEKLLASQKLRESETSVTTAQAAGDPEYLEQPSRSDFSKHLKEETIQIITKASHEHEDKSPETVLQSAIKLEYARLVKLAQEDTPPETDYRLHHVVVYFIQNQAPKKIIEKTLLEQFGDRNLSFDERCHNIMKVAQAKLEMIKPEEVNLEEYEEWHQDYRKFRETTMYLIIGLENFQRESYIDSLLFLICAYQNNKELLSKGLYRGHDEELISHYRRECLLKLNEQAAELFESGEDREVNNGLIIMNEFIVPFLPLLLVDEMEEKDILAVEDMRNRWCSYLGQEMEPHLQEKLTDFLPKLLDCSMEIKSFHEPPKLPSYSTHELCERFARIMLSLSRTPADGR
Chain of UniProt Q96G74 (Q96G74 whole entry): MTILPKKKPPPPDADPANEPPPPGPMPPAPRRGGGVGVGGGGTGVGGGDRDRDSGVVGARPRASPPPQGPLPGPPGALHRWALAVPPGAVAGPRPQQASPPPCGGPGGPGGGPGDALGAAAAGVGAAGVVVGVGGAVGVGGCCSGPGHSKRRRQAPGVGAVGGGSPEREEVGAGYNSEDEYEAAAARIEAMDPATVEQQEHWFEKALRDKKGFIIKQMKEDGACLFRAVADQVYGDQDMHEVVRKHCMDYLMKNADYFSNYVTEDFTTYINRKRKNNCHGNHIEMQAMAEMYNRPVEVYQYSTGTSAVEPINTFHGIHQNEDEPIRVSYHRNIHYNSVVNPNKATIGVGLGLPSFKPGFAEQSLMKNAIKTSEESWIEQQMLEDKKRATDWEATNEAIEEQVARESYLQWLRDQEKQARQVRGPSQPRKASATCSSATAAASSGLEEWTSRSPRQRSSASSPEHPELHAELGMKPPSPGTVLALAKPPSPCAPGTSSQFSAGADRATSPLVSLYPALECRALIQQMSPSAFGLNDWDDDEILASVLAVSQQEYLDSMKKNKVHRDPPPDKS
Chain of UniProt Q13107 (Q13107 whole entry): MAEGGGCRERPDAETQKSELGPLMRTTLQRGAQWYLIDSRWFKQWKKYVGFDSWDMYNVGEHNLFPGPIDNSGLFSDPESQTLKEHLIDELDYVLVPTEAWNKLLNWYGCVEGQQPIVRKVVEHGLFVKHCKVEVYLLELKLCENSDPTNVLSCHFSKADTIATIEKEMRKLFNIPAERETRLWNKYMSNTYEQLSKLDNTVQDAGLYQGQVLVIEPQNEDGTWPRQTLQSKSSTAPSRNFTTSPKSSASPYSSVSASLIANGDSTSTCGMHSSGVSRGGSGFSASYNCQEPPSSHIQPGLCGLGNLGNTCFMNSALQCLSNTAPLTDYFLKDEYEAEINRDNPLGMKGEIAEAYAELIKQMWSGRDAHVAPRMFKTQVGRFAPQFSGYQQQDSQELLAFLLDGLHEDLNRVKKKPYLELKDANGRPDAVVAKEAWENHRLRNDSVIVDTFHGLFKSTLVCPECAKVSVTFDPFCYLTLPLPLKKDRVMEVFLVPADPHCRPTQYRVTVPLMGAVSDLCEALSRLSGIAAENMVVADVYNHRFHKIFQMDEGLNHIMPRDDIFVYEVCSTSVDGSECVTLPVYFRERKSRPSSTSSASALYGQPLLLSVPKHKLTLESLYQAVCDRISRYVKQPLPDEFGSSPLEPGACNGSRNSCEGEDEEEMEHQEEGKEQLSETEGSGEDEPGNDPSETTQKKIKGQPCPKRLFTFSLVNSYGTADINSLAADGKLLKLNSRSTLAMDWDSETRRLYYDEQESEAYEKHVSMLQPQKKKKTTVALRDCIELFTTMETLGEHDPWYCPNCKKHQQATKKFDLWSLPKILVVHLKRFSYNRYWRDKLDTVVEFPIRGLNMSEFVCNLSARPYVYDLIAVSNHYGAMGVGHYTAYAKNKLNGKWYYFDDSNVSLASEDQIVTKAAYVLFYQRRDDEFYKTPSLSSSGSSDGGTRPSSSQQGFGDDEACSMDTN
Chain of UniProt P54252 (P54252 whole entry): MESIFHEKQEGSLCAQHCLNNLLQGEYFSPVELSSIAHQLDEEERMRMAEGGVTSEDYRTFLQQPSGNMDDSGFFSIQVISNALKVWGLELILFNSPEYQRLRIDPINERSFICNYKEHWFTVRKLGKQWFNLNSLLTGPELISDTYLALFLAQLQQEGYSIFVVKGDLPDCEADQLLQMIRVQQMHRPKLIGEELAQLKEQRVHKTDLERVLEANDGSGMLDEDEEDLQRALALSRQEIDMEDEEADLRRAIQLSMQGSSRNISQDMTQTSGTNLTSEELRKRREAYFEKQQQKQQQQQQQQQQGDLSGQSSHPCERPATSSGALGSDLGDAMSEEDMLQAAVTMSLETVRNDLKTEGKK

| Target | log2 ratio of Biotin-Ahx-Ub-VS probe labelling |
| --- | --- |
| USP39 (UniProt Q53GS9) | 0.0278 (inactive) |
| OTUD5 (UniProt Q96G74) | -0.377 (inactive) |
| ATXN3 (UniProt P54252) | -0.301 (inactive) |
| USP4 (UniProt Q13107) | -0.146 (inactive) |
| USP48 (UniProt Q86UV5) | -0.22 (inactive) |
| USP25 (UniProt Q9UHP3) | -0.183 (inactive) |
| USP22 (UniProt Q9UPT9) | -0.616 (inactive) |
| FAM105A (UniProt Q9NUU6) | -0.739 (inactive) |
